# Test results as given in PMC12136788.
# Whole data set: some 24,000 sequences, median “enrichment r” near 0.99, cut for the highest 2% near 3.7. The sample as a whole holds a higher share of the highest values than the screen did.
# T1: UNK ZnF1-3 (human, UniProt Q9C0B0 31-174)
# T1 sequence: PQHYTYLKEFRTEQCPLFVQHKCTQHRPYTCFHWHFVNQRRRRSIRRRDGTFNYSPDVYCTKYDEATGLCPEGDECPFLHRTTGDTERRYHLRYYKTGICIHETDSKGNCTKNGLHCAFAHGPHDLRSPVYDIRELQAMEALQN
# B1: chr16:94690093:94690094:+_ENSMUSG00000040785_ENSMUST00000117648|mus_hu|mus_mus_mus_hu_True|18_68 (ssRNA)
# RNA: GGGAGUUCUACAGUCCGACGAUCGGGCUGGGAUGACGGACACACAGCCUCGAUUCCAGGGGGAAAAAAAAAUAGCCGAUACUAAUUAAAAAGUGUUAAUGAUUUUUGAAAAUCAGAUGUAGAUUAAAAAAGAUGAAAAGCAAACAACAGAGGAUUGAGCAUCA
# B2: chr4:25749455:25749456:-_ENSG00000091490_ENST00000264868|hu_hu|hu_hu_hu_mus_False|8_68 (ssRNA)
# RNA: GGGAGUUCUACAGUCCGACGAUCGCACUAUGACCUCUAGAAAAAUCCACAGGGGGAAAAAAUGUAAACCAAUUUACAAUGUUAUCGCCUUCCCUGUGUGUGGAGUGUUUGUCUCAAGGCUCCUUCUUGCCUUAUAAUUUGGGACAACAGAGGAUUGAGCAUCA
# B3: chr4:144460044:144460045:+_ENSG00000153147_ENST00000283131|hu_mus|hu_hu_hu_mus_False|18_68 (ssRNA)
# RNA: GGGAGUUCUACAGUCCGACGAUCACGGUCCAUAGCCUGAAGAUCAACUUGCGGAUUCCAAUCUGAGUCAUACAAAAUGACUACAUCAGCAGUUGCAAGAUUGAUGCCCAGACCACCAGCACGCGUGCUUAGCAUAAAUACAAACAACAGAGGAUUGAGCAUCA
# B4: 47062174_47062422_1437_CDS_ENSG00000130985_ENST00000335972|human|control|control (ssRNA)
# RNA: GGGAGUUCUACAGUCCGACGAUCGACCUCUUUGUCCUCAGGGAGACACUCAAGGGCAUCAAAGUAUAGCCACUGCAUGAUGGGCAUGAACUUCCCGGAGCAGGCCUUCAUGACUUCCUGGGCAGCCAGGCCCCCAAUGAAGGCCAACAGAGGAUUGAGCAUCA
# B5: chr6:30691630:30691631:+_ENSG00000196230_ENST00000327892|hu_hu|FALSE|FALSE (ssRNA)
# RNA: GGGAGUUCUACAGUCCGACGAUCAGCUCGAUACUGCUGGCUUCCACGGCUGGUGAGAGGGGCAAAGCCAGGCAUAAAGAAAUGGAGACGUGGGAAGGGGACCAUGUUGACUGCCAACUUGCGGAGGUCAGCAUUGAGCUGGCCCAACAGAGGAUUGAGCAUCA
# B6: 132387670_132387790_77_5pUTR_ENSG00000170606_ENST00000304858|human|control|control (ssRNA)
# RNA: GGGAGUUCUACAGUCCGACGAUCGGUACUGCAACCGAGAGCGCUGCUCAGGCCGGCUCCGGCUCAGUGGCCGCAGAGGAGGCGCCGGUAGCGGGGGCGGAGAAGAUCUCGAAAGAUCUCGUUGCGACGAGAGCGGAGCCGCAGCAACAGAGGAUUGAGCAUCA
# B7: 98346538_98346658_211_5pUTR_ENSG00000077147_ENST00000371142|human|control|control (ssRNA)
# RNA: GGGAGUUCUACAGUCCGACGAUCCAGCCACAGCGCGGCGGCCGCCGCCACGCCAAGAGCGCCAGGCAGCGGCCUCAUCCUCCGCGCCCCUCCGGCCCGGAGCCGGCUCACCGACUCCUCCUCCCGCCGCCGCCUCCUCCGCCGCAACAGAGGAUUGAGCAUCA
# B8: chr7:133967480:133967481:+_ENSMUSG00000058966_ENSMUST00000079423|mus_mus|FALSE|FALSE (ssRNA)
# RNA: GGGAGUUCUACAGUCCGACGAUCAGGGAGUUGGAGGUGAAGAAGGGAUUGCCAAGCCAGAAAGGGAGAGAGAAAGAGGGAGGGGGAGGCACAAAGGGGCCAGGGCGGGGACAGGAUGGGACAAGAGGACCAGUUCAGGGCAAGCAACAGAGGAUUGAGCAUCA
# B9: 91300164_91300284_179_3pUTR_ENSMUSG00000038459_ENSMUST00000117085|mouse|control|control (ssRNA)
# RNA: GGGAGUUCUACAGUCCGACGAUCCCGCCGGGGCGGGCGCGGGGGUCGCCGCGGGAGCGGGCGCGCGCUGCUCGGGCGCCAGCACCGUGUAGGUGGGUUCGGGCGGCAGGAAGGCCAGCUUGGCGGCGAUGCGGCUCGGACAAGCAACAGAGGAUUGAGCAUCA
# B10: 44991723_44991843_1432_CDS_ENSMUSG00000038518_ENSMUST00000173246|mouse|control|control (ssRNA)
# RNA: GGGAGUUCUACAGUCCGACGAUCCUGAGCAGACCGAUGCGAAGGGGGAGGUUGGUGGUUGGCAGCAAGUCCCUUGGCAGAGGAAGCCGCAGCCGAGGCGGCCGUGGGCUGAGCCCCUGAAGCCUGUUCUCUCCGGCUGUCUGCCAACAGAGGAUUGAGCAUCA
# B11: chr9:123912698:123912699:+_ENSG00000119397_ENST00000373850|hu_hu|FALSE|FALSE (ssRNA)
# RNA: GGGAGUUCUACAGUCCGACGAUCAUGGUGUUCAGGGACGUUGCAAUGCAGCACACCCAUAGGGAUGAAGGGGAUGGAGAAGUUGGGGGGUGGAGGCCCAUACACCAUGGGGGCCCCAGCAGGAGGUGGGCCAUAAACAACAGUCAACAGAGGAUUGAGCAUCA
# B12: chr2:180329438:180329439:+_ENSMUSG00000049401_ENSMUST00000029087|mus_hu|FALSE|FALSE (ssRNA)
# RNA: GGGAGUUCUACAGUCCGACGAUCCUCUGAGGCACUCUGAGGGCCUGGCUCUGUGGGCGGCUGCUCCCGCCGGCUCAGCUCCAGCUUCCUCUUCUUGCUCUCUUUGGGGCUUAAGGGCUCCGGCCUAUCUUCCCCGUGGCCCCCCAACAGAGGAUUGAGCAUCA
# B13: 86322860_86322980_198_3pUTR_ENSG00000135018_ENST00000376395|human|control|control (ssRNA)
# RNA: GGGAGUUCUACAGUCCGACGAUCCUUCCUCCUCCCUGCCCCUUCCCCCACGUCCCUUCGCCGGCGCCGCGCGGAGCACGCCGGGUAACGCGCCUGGCGGCGUCGCCGAGUCAUCCCCGGCUGGCGCGACUUUGAGCUCAGCCUCAACAGAGGAUUGAGCAUCA
# B14: chr6:35489678:35489679:-_ENSMUSG00000029840_ENSMUST00000031866|mus_hu|FALSE|FALSE (ssRNA)
# RNA: GGGAGUUCUACAGUCCGACGAUCAGAAGAUGAGGAGGCGGUGGCAGCAGCAAGCGGAUGCCGCCGGGCGAGAGGGAGGCAGGGCCGCGCGAAGCCGGAGAGGAGAAGAAGAGAAGGAGGGUUAGGCUGCCAGGCGGGCGAGGCCAACAGAGGAUUGAGCAUCA
# B15: 126416003_126416123_291_3pUTR_ENSMUSG00000078429_ENSMUST00000105256|mouse|control|control (ssRNA)
# RNA: GGGAGUUCUACAGUCCGACGAUCAGGCGGCCUGCACAGAGGGCGGGCGGGCCAGGCGGCGGCUUCCCCGGUGCCCCCAGCCCCGAUCCCCCGGUGGCAGCUCCGGGCUCCUCAGUUUGGGUCCAACAUGGAGAAUCCGGAGCGCAACAGAGGAUUGAGCAUCA
# B16: 62352434_62352554_269_CDS_ENSMUSG00000018509_ENSMUST00000018653|mouse|control|control (ssRNA)
# RNA: GGGAGUUCUACAGUCCGACGAUCCUGCUCCCCCAGGUCGAGCGCCGACACCGAGGCGGCGGGGGUGACCGCCGGCGGUGGCUCCUCGGCGGCCGCCUCCUGGGCCCGCGGCGGUGGCUUGGGCCGCGGCUUUGCCGACGGCUGCAACAGAGGAUUGAGCAUCA
# Target: T1, UNK ZnF1-3
# Test: nsRBNS (natural sequence RNA bind-n-seq); RBNS binding buffer (assumed for nsRBNS): 25 mM Tris pH 7.5, 150 mM KCl, 3 mM MgCl2, 0.01% Triton X-100, 500 ug/ml BSA, 20 U/ml SUPERase-In, 4 C; UNK is unkempt and MSI1 is Musashi-1; names of the RNAs are library labels; protein concentration not given here; high values mean tight binding
row,Binder,binding signal [enrichment R]
1,B1,3.66
2,B2,0.719
3,B3,1.01
4,B4,1.06
5,B5,1.75
6,B6,1.09
7,B7,5.42
8,B8,5.53
9,B9,0.777
10,B10,1.39
11,B11,1.48
12,B12,0.81
13,B13,0.759
14,B14,3.69
15,B15,2.26
16,B16,4.47
